Activity calls are given as the source filed them. Unless noted, the rule behind the calls is not given here.
Legend:
[1] = anti-His antibody binders, primary screen, artefact control for SMM control protein annotation, biochemical, small-molecule microarray, 635 nm fluorescence (AID 1128); conditions: anti-His Alexa647 antibody binding, higher = more signal;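 note: score merges feature fluorescence with signal-to-noise for each printed compound spot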
[2] = system: Human papillomavirus type 1a E7 protein (residues 1-88); assay: HPV1a E7 small-molecule binders, primary screen, biochemical, small-molecule microarray, residues 1-88, 635 nm (AID 1129); conditions: small-molecule microarray binding, fluorescence 635 nm; higher = more signal
[3] = molecular target: Focal adhesion kinase 1 (Homo sapiens) (UniProt Q05397); assay: small-molecule microarray binders of FAK, primary screen, biochemical, 635/667 nm fluorescence, BSA, DTT (AID 1130); conditions: PTK2 binding, 635 nm fluorescence, higher = more signal;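 note: composite of spot emission at 667 nm and signal to noise over triplicate slides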
[4] = system: Fibrinogen (Alexa647-labelled); assay: fibrinogen binders on compound microarrays, profiling panel, artefact control for SMM control-protein annotation, biochemical, small-molecule microarray, 635/667 nm fluorescence (AID 1131); conditions: fibrinogen-A647 binding fluorescence, higher = more signal;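 note: z-score merges 667 nm fluorescence with per-spot signal-to-noise over triplicate slides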
[5] = molecular target: Follistatin (Homo sapiens) (UniProt P19883); assay: follistatin binders on small-molecule microarrays, primary screen, biochemical, small-molecule microarray, 635/667 nm fluorescence (AID 1132); conditions: FST binding, 635 nm fluorescence, higher = more signal
[6] = molecular target: Fibroblast growth factor 2 (Homo sapiens) (UniProt P09038); assay: FGF2 binders on small-molecule microarrays, primary screen, biochemical, small-molecule microarray, 635/667 nm fluorescence (AID 1133); conditions: small-molecule microarray binding, FGF2, fluorescence 635/667; higher = more signal
[7] = mitochondrial membrane potential change in A549 cells, profiling panel, cell-based, JC-1 fluorescence, basal, 24 h, 100 nL (AID 1138); conditions: higher = more signal;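 note: A549 lung adenocarcinoma cells under basal conditions with no added stimulus; test concentration not given here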
Lefty1 = Lefty1 binders on small-molecule microarrays, primary screen, biochemical, small-molecule microarray, 635/667 nm fluorescence (AID 1139); conditions: small-molecule microarray binding, fluorescence 635/667; higher = more signal
[8] = system: wheat germ agglutinin (Triticum aestivum), Alexa647-labelled; assay: wheat germ agglutinin binders on compound microarrays, profiling panel, artefact control for SMM control-protein annotation, biochemical, small-molecule microarray, 635/667 nm fluorescence (AID 1140); conditions: WGA-A647 binding, 635 nm fluorescence, higher = more signal;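 note: score merges 667 nm feature emission with signal to noise over triplicate slides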
[9] = molecular target: Luciferin 4-monooxygenase (Photinus pyralis) (UniProt P08659); assay: firefly luciferase enzyme inhibitors, primary screen, biochemical, luminescence, purified enzyme, 2006 set (AID 1141); conditions: SteadyGlo luminescence, 30 min, higher = more signal, called active from +8 up or from −8 down;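 note: cell-free assay with purified firefly luciferase at 100 ng per well in PBS; test concentration not given here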
[10] = system: Wnt5a (protein binding on small-molecule microarray); assay: Wnt5a binders on small-molecule microarray, primary screen, biophysical, 635/667 nm fluorescence (AID 1142); conditions: 635 nm fluorescence, higher = more signal;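 note: fluorescence read at 667 nm with signal to noise per printed feature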
[11] = cell viability in Huh7 cells, primary screen, cytotoxicity control for HCV replication inhibitor project, CellTiter-Glo luminescence, basal, 48 h (AID 1143); conditions: Huh7 HCV replicon, higher = more signal, called active from +8 up or from −8 down;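 note: Huh7 hepatoma cells carrying a hepatitis C replication reporter with no stimulus; test concentration not given here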
[12] = P. aeruginosa biofilm formation inhibitors, primary screen, PAO1 strain, BacTiter-Glo luminescence, LB-PBS (AID 1144); conditions: 12 h, higher = more signal
[13] = CREB reporter modulators without forskolin, primary screen, cell-based, PC12, CRE-LacZ reporter, unstimulated (AID 1145); conditions: no forskolin, luminescence, 4.5 h, higher = more signal, called active from +8 up or from −8 down
[14] = CREB reporter modulators under forskolin, primary screen, cell-based, PC12, CRE-LacZ reporter, forskolin-stimulated (AID 1146); conditions: luminescence, 4.5 h, higher = more signal, called active from +8 up or from −8 down;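 note: PC12 cells with 6xCRE LacZ reporter stimulated by forskolin 10 µM; beta-galactosidase reporter signal reflecting CREB driven transcription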
[15] = molecular target: Streptavidin (Streptomyces avidinii) (UniProt P22629); assay: streptavidin binders on small-molecule microarray, primary screen, artefact control for SMM compound annotation, biophysical, 635/667 nm fluorescence (AID 1147); conditions: streptavidin binding, higher = more signal;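 note: signal reflects streptavidin binding to arrayed compounds as a control protein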
[16] = small-molecule binders of probe aInhba, primary screen, biochemical, small-molecule microarray, 635/667 nm fluorescence (AID 1148); conditions: higher = more signal;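 note: score merges 667nm spot fluorescence with signal-to-noise for antibody binding to printed compounds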
Torsin-1A (Homo sapiens) [17] = molecular target: Torsin-1A (Homo sapiens) (UniProt O14656); assay: torsin A binders from cell lysate, primary screen, small-molecule microarray, wild-type, 635/667 nm (AID 1149); conditions: COS7 hTOR1A-WT lysate, 635 nm fluorescence, higher = more signal
Torsin-1A (Homo sapiens) [18] = molecular target: Torsin-1A (Homo sapiens) (UniProt O14656); assay: small-molecule binders of mutant TOR1A in lysate, primary screen, cell lysate, small-molecule microarray, COS7 lysate, 635/667 nm fluorescence (AID 1150); conditions: COS7 hTOR1A mutant lysate, 635 nm fluorescence, higher = more signal;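 note: score pools 667 nm emission and signal to noise measuring lysate protein binding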
[19] = system: Sonic hedgehog protein (Shh); assay: small-molecule binders of Shh protein, primary screen, biochemical, small-molecule microarray, 635/667 nm fluorescence (AID 1151); conditions: small-molecule microarray binding, 635 nm fluorescence; higher = more signal;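 note: Shh protein binding to compounds spotted on small-molecule microarray slides; score combines spot fluorescence intensity with signal-to-noise across triplicate slides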

Chain of Torsin-1A (Homo sapiens) (O14656 whole entry, looked up): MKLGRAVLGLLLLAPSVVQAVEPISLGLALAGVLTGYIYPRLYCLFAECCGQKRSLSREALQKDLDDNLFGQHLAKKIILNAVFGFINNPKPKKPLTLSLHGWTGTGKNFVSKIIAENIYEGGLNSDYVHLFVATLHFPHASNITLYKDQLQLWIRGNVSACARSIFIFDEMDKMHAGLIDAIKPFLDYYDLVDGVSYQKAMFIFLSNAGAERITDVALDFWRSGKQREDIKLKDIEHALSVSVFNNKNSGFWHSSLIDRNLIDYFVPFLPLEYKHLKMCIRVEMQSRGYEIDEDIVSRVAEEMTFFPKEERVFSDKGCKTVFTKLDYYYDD
Chain of Follistatin (Homo sapiens) (P19883 whole entry, looked up): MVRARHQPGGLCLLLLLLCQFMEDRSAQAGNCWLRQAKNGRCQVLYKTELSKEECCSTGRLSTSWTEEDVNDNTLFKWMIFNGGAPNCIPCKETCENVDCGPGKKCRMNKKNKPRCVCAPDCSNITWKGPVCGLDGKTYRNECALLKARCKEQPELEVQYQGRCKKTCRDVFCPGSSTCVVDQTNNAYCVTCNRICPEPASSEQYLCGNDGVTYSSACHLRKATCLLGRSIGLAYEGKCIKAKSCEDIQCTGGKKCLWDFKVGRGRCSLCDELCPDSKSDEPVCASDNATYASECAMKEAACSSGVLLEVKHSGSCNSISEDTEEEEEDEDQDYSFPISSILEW
Chain of Focal adhesion kinase 1 (Homo sapiens) (Q05397 whole entry, looked up): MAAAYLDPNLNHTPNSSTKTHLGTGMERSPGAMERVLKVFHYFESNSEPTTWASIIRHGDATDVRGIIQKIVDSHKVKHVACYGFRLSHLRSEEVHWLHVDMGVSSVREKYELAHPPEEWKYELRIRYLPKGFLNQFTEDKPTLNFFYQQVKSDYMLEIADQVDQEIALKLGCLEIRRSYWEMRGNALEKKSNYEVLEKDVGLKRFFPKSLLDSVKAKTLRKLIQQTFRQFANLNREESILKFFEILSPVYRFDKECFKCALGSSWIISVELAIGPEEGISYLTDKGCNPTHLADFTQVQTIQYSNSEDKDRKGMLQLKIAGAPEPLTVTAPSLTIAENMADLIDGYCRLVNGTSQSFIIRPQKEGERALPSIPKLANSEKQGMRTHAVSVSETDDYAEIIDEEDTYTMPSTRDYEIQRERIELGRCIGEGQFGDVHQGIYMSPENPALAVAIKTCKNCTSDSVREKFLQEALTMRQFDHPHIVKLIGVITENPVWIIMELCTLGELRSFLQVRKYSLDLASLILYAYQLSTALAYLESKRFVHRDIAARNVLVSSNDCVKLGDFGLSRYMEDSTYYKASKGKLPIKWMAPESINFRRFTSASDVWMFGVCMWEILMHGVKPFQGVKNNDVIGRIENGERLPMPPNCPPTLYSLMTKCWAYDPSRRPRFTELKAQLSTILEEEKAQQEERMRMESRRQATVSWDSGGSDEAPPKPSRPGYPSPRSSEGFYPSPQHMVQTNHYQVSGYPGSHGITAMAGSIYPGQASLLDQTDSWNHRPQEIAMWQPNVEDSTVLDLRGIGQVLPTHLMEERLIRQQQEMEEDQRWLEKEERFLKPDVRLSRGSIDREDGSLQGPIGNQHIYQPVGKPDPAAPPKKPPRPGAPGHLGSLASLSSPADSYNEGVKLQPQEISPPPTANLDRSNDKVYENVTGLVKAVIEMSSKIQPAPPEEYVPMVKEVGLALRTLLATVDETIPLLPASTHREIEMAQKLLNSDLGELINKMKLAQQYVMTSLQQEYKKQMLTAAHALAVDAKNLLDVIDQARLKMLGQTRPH
Chain of Fibroblast growth factor 2 (Homo sapiens) (P09038 whole entry, looked up): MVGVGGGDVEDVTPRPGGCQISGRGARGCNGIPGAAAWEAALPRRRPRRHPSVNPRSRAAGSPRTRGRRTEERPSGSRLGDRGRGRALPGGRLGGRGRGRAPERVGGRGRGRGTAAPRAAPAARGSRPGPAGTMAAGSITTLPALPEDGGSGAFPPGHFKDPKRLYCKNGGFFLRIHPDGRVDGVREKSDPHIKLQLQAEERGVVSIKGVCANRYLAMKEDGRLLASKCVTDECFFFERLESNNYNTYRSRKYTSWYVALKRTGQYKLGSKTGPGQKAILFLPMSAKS
Chain of Streptavidin (Streptomyces avidinii) (P22629 whole entry, looked up): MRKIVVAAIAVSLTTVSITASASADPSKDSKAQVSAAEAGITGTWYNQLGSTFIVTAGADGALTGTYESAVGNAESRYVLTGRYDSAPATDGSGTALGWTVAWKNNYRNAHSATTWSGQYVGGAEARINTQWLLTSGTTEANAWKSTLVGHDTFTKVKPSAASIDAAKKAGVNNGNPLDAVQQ
Chain of Luciferin 4-monooxygenase (Photinus pyralis) (P08659 whole entry, looked up): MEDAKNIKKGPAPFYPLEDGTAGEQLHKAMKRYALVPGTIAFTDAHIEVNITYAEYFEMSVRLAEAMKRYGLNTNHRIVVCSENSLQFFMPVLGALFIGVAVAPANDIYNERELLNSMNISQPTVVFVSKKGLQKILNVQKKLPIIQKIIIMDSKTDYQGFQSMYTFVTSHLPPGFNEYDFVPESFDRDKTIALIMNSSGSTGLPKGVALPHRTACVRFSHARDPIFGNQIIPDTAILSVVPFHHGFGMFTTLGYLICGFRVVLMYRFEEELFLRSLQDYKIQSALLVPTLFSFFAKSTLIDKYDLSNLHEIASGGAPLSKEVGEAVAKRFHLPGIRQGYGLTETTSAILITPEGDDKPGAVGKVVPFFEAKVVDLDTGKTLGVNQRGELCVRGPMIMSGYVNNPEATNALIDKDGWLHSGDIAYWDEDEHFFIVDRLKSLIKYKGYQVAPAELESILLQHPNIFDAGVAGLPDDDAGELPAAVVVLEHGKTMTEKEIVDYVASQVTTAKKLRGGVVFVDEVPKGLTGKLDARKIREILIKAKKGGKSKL

Row | Structure (SMILES) | composite z-score [1] | composite z-score [2] | composite z-score [3] | composite z-score [4] | composite z-score [5] | composite z-score [6] | z-score [7] | composite z-score (Lefty1) | composite z-score [8] | z-score [9] | composite z-score [10] | z-score [11] | z-score [12] | z-score [13] | z-score [14] | composite z-score [15] | composite z-score [16] | composite z-score (Torsin-1A (Homo sapiens) [17]) | composite z-score (Torsin-1A (Homo sapiens) [18]) | composite z-score [19]
1 | COc1ccc([Si](C)(C)[C@@H]2[C@@H](CC(=O)N(CCO)Cc3ccccc3)O[C@]3(C(=O)N(Cc4ccc(N5CCC5=O)cc4)c4ccccc43)[C@H]2C)cc1 | 1.28 | -0.324 | -0.162 | -0.263 | 0.818 | 0.988 | 0.445 | 0.565 | 0.431 | 0.295 (inactive) | -0.0009 | -5.9 (inactive) | -0.259 (inactive) | 5.16 (inactive) | 0.0245 (inactive) | -0.301 | -0.318 | -0.0822 | 0.134 | 0.7
2 | C=C(C(=O)CC[C@@H](OC(C)=O)c1cccc(OCCO)c1)C(C)C | 0.83 | 0.54 | 0.217 | -0.281 | 0.549 | -0.531 | -0.106 | 0.889 | 0.449 | -1.08 (inactive) | -0.162 | -0.344 (inactive) | 0.0482 (inactive) | 2.29 (inactive) | 1.23 (inactive) | -0.377 | 0.0053 | 1.93 | 0.456 | 2
3 | CCCCC(=C=CC[C@H](O)c1ccc(OCCO)cc1)C[C@H](O)c1ccccn1 | 1.67 | 1.13 | 0.26 | 0.963 | 1.27 | 1.54 | 1.27 | 0.885 | 0.266 | -2.27 (inactive) | 0.259 | -0.671 (inactive) | 0.229 (inactive) | 5.13 (inactive) | -0.533 (inactive) | -0.319 | 0.0398 | 0.215 | 1.58 | 1.17
4 | CCC[C@@H]1C=C(C(=O)OCC)[C@H](c2ccccc2)N1S(=O)(=O)c1ccc(C)cc1 | 0.796 | 1.14 | 0.898 | 0.979 | 0.947 | 0.538 | 2.03 | 0.565 | 1.2 | 1.41 (inactive) | 0.539 | -4.29 (inactive) | 1.18 (inactive) | -0.527 (inactive) | -0.578 (inactive) | 0.795 | 0.436 | 0.131 | 0.373 | 0.203
5 | [N-]=[N+]=Nc1ccccc1[C@@H]1OC(c2ccc(OCCCO)cc2)=N[C@]1(Cc1ccccc1)C(N)=O | 1.91 | 0.445 | 0.474 | 0.899 | 0.207 | -0.425 | 1.86 | -0.188 | 0.619 | -8.14 (active) | -0.0757 | -2 (inactive) | -0.0461 (inactive) | 0.195 (inactive) | -1.49 (inactive) | 0.533 | 0.451 | 0.245 | 0.305 | -0.0762
6 | CO[C@H]1O[C@H](CO)[C@@H](OC(=O)Nc2ccc(C(F)(F)F)cc2)[C@H](OC(=O)Nc2ccccc2-c2ccccc2)[C@@H]1OC(=O)Nc1ccccc1-c1ccccc1 | 2.01 | 1.1 | 0.799 | 0.911 | 1.3 | 0.697 | 0.284 | 1.08 | 1.04 | 0.798 (inactive) | 0.229 | -4.02 (inactive) | 0.821 (inactive) | 0.148 (inactive) | 0.892 (inactive) | 1.02 | 0.228 | 0.363 | 0.979 | 1.34
7 | O=C1OCCC=C[C@H]2OC34C=CCN(CCN5CCOCC5)C(=O)[C@H]3N(CCCO)C(=O)[C@@H]4C12 (stereo not given in full) | 0.0466 | -1.11 | -0.251 | -0.0881 | -0.0312 | -1.26 | -0.962 | -0.0933 | -0.458 | -0.552 (inactive) | -0.543 | -2.19 (inactive) | -0.561 (inactive) | -0.354 (inactive) | 1.74 (inactive) | -0.613 | -0.0066 | -1.78 | -1.33 | 0.243
8 | O=C1O[C@H](c2ccccc2)[C@H](c2ccccc2)N2[C@H]1[C@@H](C(=O)NC[C@H](O)c1ccccc1)[C@]1(C(=O)Nc3ccc(C#CCCO)cc31)[C@H]2c1ccccc1OCCO | 1.6 | 1.18 | 0.746 | 0.812 | 1.1 | 0.419 | -0.223 | 1.39 | 0.593 | 0.597 (inactive) | -0.24 | -1.9 (inactive) | -0.491 (inactive) | -0.141 (inactive) | -0.27 (inactive) | -0.0243 | 0.0633 | 0.898 | 1.01 | 1.97
9 | COc1ccc(C(O)C2C=CC3C(=O)N(C)C(=O)C3N2Nc2ccc([N+](=O)[O-])cc2[N+](=O)[O-])cc1OCc1ccccc1 (stereo not given) | 1.05 | 1.19 | 0.368 | 0.545 | 0.699 | -0.0627 | 0.552 | 0.0695 | 1.15 | 0.0945 (inactive) | 0.477 | 0.351 (inactive) | 0.967 (inactive) | 0.243 (inactive) | 0.706 (inactive) | 0.171 | 0.566 | 0.255 | 0.387 | -0.105
10 | O=C1c2ccccc2[C@](Cc2ccccc2I)(C(=O)O)[C@H](c2ccc(CO)cc2)N1Cc1ccccc1 | 0.729 | 0.0602 | 2.7 | 0.303 | -0.584 | -0.42 | 0.068 | -0.827 | 0.471 | -0.443 (inactive) | 0.303 | -2.39 (inactive) | -0.718 (inactive) | 0.0548 (inactive) | 0.131 (inactive) | 0.201 | 0.0627 | 0.363 | 0.0706 | -0.282
